Records with an inconclusive call do not appear. Activity calls are given as the source filed them. Calls come from the whole dose curve; as a rule, active = well fitted inhibition curve with a large enough effect; inconclusive = small, poorly fitted or top-dose-only effect; inactive = flat fitted curve, though single readings scatter.
These compounds were tested on ECU (assay: qHTS profiling for inhibitors of Plasmodium falciparum proliferation (AID 504749; note: nearly all actives have a fitted effect of over 60% in size;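 for activity, negative = inhibition: 0% = DMSO vehicle and full inhibition = artemisinin control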)). Conditions: P. falciparum in erythrocytes, SYBR Green DNA, 72 h; series mostly up to 28.7 µM; activity, negative = inhibition: at the top concentration.
Method in brief: (§1)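 Infected RBCs, 0.3% parasitemia/2.5% Hct final; cpd 72 h, 37 C, 5% CO2; lysis buffer with saponin/triton/SYBR Green I, o/n RT dark; FI 485/535; norm. to artemisinin (0.29 uM) and DMSO.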
`CCC(CC)(CC(=O)Nc1cccc(/C=C/c2nc(C3CCC3)cs2)c1)C(=O)O` was tested, and the “activity, negative = inhibition” value was 3.07% (inactive).
In the case of `C#C[C@]1(OC(C)=O)CC[C@H]2[C@@H]3CCC4=C/C(=N/O)CC[C@@H]4[C@H]3CC[C@@]21CC`, the “activity, negative = inhibition” value is reported as 2.1% (inactive).
With `CN1CCC(OC(c2ccccc2)c2ccccc2)CC1` the “activity, negative = inhibition” value was -13.6% [at 12.8 µM] (inactive).
`Cc1cccc(C)c1NC(=O)CN1CCCCCC1` was tested, and the “activity, negative = inhibition” value was 1.61% (inactive).
With `CCOC(=O)Nc1ccc2c(c1)N(C(=O)CCN1CCOCC1)c1ccccc1S2` the “activity, negative = inhibition” value was 6.33% [at 12.8 µM] (inactive).
With `Cc1cc2c(OCC(CNC(C)(C)C)OC(=O)c3ccccc3)cccc2[nH]1` (stereo not given) the “activity, negative = inhibition” value was -25.7% (inactive).
`CCc1ccc(C(=O)C(C)CN2CCCCC2)cc1` (stereo not given) was tested, and the “activity, negative = inhibition” value was -1.6% (inactive).
For `CCC(C(=O)OCCOCCN(CC)CC)c1ccccc1` (stereo not given), the “activity, negative = inhibition” value was -27.2% (inactive).
For `CN(C)CCN1C(=O)c2ccccc2N(C)c2ccccc21`, the “activity, negative = inhibition” value was -24.5% (inactive).
In the case of `CC(=O)NCCCCCC(=O)O`, the “activity, negative = inhibition” value is reported as 11.7% (inactive).
With `O=C(NC1CCN(CCc2c[nH]c3ccccc23)CC1)c1ccccc1` the “activity, negative = inhibition” value was -25.8% (inactive).
`CCOc1ccccc1OCCN[C@H](C)Cc1ccc(OC)c(S(N)(=O)=O)c1` was tested, and the “activity, negative = inhibition” value was 4.63% (inactive).
With `CCN(CC)CCOC(=O)C1(c2ccccc2)CCCC1` the “activity, negative = inhibition” value was -62.2% (inactive).
For `NC(=O)C1(N2CCCCC2)CCN(CCCC(=O)c2ccc(F)cc2)CC1`, the “activity, negative = inhibition” value was -2.45% (inactive).
With `CN(C)CCOC(c1ccc(Cl)cc1)c1ccccn1` (stereo not given) the “activity, negative = inhibition” value was -13.5% (inactive).
In the case of `Cc1ncc(CO)c(C=O)c1O`, the “activity, negative = inhibition” value is reported as 1.53% (inactive).
With `CC(=O)O[C@H]1C[C@@H]2CC[C@@H]3[C@H](CC[C@@]4(C)[C@H]3C[C@H]([N+]3(C)CCCCC3)[C@@H]4OC(C)=O)[C@@]2(C)C[C@@H]1N1CCCCC1` the “activity, negative = inhibition” value was -13.5% (inactive).
`CC[N+](C)(CC)CCOC(=O)C(O)(c1ccccc1)C1CCCCC1` (stereo not given) was tested, and the “activity, negative = inhibition” value was -11.7% (inactive).
In the case of `COc1cc([C@H]2Oc3cc([C@H]4Oc5cc(O)cc(O)c5C(=O)[C@@H]4O)ccc3O[C@@H]2CO)ccc1O`, the “activity, negative = inhibition” value is reported as -5.56% (inactive).
For `CO[C@]12C[C@@H](COC(=O)c3cncc(Br)c3)CN(C)[C@@H]1Cc1cn(C)c3cccc2c13`, the “activity, negative = inhibition” value was -11.6% (inactive).
`COc1ccc(C(=O)c2ccccc2O)c(O)c1` was tested, and the “activity, negative = inhibition” value was -28.4% [at 12.8 µM] (inactive).
For `CN1CCN(C2=Nc3ccccc3Sc3ccc(Cl)cc32)CC1`, the “activity, negative = inhibition” value was -21.7% (inactive).
In the case of `CCNC(=O)NCc1cccc(Cl)c1`, the “activity, negative = inhibition” value is reported as -0.412% (inactive).
For `C[N+]1(C)CCC(=C(c2ccccc2)c2ccccc2)CC1`, the “activity, negative = inhibition” value was -8.9% [at 12.8 µM] (inactive).
With `NCc1ccccc1Sc1ccccc1CO` the “activity, negative = inhibition” value was -21.8% (inactive).
With `OC[C@H]1O[C@@H]2O[C@H]3[C@H](O)[C@@H](O)[C@@H](O[C@H]4[C@H](O)[C@@H](O)[C@@H](O[C@H]5[C@H](O)[C@@H](O)[C@@H](O[C@H]6[C@H](O)[C@@H](O)[C@@H](O[C@H]7[C@H](O)[C@@H](O)[C@@H](O[C@H]8[C@H](O)[C@@H](O)[C@@H](O[C@H]1[C@H](O)[C@H]2O)O[C@@H]8CO)O[C@@H]7CO)O[C@@H]6CO)O[C@@H]5CO)O[C@@H]4CO)O[C@@H]3CO` the “activity, negative = inhibition” value was 7.1% (inactive).
For `CC(C)=CCOc1ccc(/C=C/C(=O)c2ccc(OCC=C(C)C)cc2OCC(=O)O)cc1`, the “activity, negative = inhibition” value was -12.9% (inactive).
In the case of `CN1CCN(C2=Nc3cc(F)ccc3Cc3ccccc32)CC1`, the “activity, negative = inhibition” value is reported as -23% (inactive).

Each compound was assayed on FAB9 in the same assay as above. Conditions: P. falciparum in erythrocytes, SYBR Green DNA, 72 h; series mostly up to 28.7 µM; activity, negative = inhibition: at the top concentration.
Method in brief: as §1
In the case of `O=C(CN1CCN(Cc2ccc3c(c2)OCO3)CC1)N1c2ccccc2Sc2ccccc21`, the “activity, negative = inhibition” value is reported as -22% (inactive).
For `CCC(CC)(CC(=O)Nc1cccc(/C=C/c2nc(C3CCC3)cs2)c1)C(=O)O`, the “activity, negative = inhibition” value was 1.68% (inactive).
With `COc1ccc(C(=O)c2ccccc2)c(O)c1` the “activity, negative = inhibition” value was -10.3% (inactive).
`COc1cc(O)c(C(=O)c2ccccc2)cc1S(=O)(=O)O` was tested, and the “activity, negative = inhibition” value was 6.6% (inactive).
In the case of `C#C[C@]1(OC(C)=O)CC[C@H]2[C@@H]3CCC4=C/C(=N/O)CC[C@@H]4[C@H]3CC[C@@]21CC`, the “activity, negative = inhibition” value is reported as 3.33% (inactive).
For `CN1CCC(OC(c2ccccc2)c2ccccc2)CC1`, the “activity, negative = inhibition” value was 0.653% [at 12.8 µM] (inactive).
For `Cc1cccc(C)c1NC(=O)CN1CCCCCC1`, the “activity, negative = inhibition” value was 8.18% (inactive).
`CCOC(=O)Nc1ccc2c(c1)N(C(=O)CCN1CCOCC1)c1ccccc1S2` was tested, and the “activity, negative = inhibition” value was 4.62% [at 12.8 µM] (inactive).
In the case of `Cc1cc2c(OCC(CNC(C)(C)C)OC(=O)c3ccccc3)cccc2[nH]1` (stereo not given), the “activity, negative = inhibition” value is reported as -0.614% (inactive).
For `CCc1ccc(C(=O)C(C)CN2CCCCC2)cc1` (stereo not given), the “activity, negative = inhibition” value was -2.29% (inactive).
For `CCC(C(=O)OCCOCCN(CC)CC)c1ccccc1` (stereo not given), the “activity, negative = inhibition” value was 1.92% (inactive).
For `CN(C)CCN1C(=O)c2ccccc2N(C)c2ccccc21`, the “activity, negative = inhibition” value was 7.11% (inactive).
For `Oc1ccc(Cl)cc1Cc1cc(Cl)ccc1O`, the “activity, negative = inhibition” value was 1.13% (inactive).
With `CC(=O)NCCCCCC(=O)O` the “activity, negative = inhibition” value was 0.0855% (inactive).
With `O=C(NC1CCN(CCc2c[nH]c3ccccc23)CC1)c1ccccc1` the “activity, negative = inhibition” value was -23.6% (inactive).
In the case of `CCOc1ccccc1OCCN[C@H](C)Cc1ccc(OC)c(S(N)(=O)=O)c1`, the “activity, negative = inhibition” value is reported as 0.454% (inactive).
`CCN(CC)CCOC(=O)C1(c2ccccc2)CCCC1` was tested, and the “activity, negative = inhibition” value was 4.95% (inactive).
`NC(=O)C1(N2CCCCC2)CCN(CCCC(=O)c2ccc(F)cc2)CC1` was tested, and the “activity, negative = inhibition” value was 5.09% (inactive).
`CN(C)CCOC(c1ccc(Cl)cc1)c1ccccn1` (stereo not given) was tested, and the “activity, negative = inhibition” value was 6.21% (inactive).
With `Cc1ncc(CO)c(C=O)c1O` the “activity, negative = inhibition” value was 11.2% (inactive).
In the case of `CC(=O)O[C@H]1C[C@@H]2CC[C@@H]3[C@H](CC[C@@]4(C)[C@H]3C[C@H]([N+]3(C)CCCCC3)[C@@H]4OC(C)=O)[C@@]2(C)C[C@@H]1N1CCCCC1`, the “activity, negative = inhibition” value is reported as -21.1% (inactive).
`CC[N+](C)(CC)CCOC(=O)C(O)(c1ccccc1)C1CCCCC1` (stereo not given) was tested, and the “activity, negative = inhibition” value was -38.4% (inactive).
For `COc1cc([C@H]2Oc3cc([C@H]4Oc5cc(O)cc(O)c5C(=O)[C@@H]4O)ccc3O[C@@H]2CO)ccc1O`, the “activity, negative = inhibition” value was 2.6% (inactive).
`CO[C@]12C[C@@H](COC(=O)c3cncc(Br)c3)CN(C)[C@@H]1Cc1cn(C)c3cccc2c13` was tested, and the “activity, negative = inhibition” value was 1.82% (inactive).
For `COc1ccc(C(=O)c2ccccc2O)c(O)c1`, the “activity, negative = inhibition” value was 2.81% [at 12.8 µM] (inactive).
For `CN1CCN(C2=Nc3ccccc3Sc3ccc(Cl)cc32)CC1`, the “activity, negative = inhibition” value was 7.92% (inactive).
In the case of `CCNC(=O)NCc1cccc(Cl)c1`, the “activity, negative = inhibition” value is reported as 5.3% (inactive).
For `O=[N+]([O-])c1cccc(S(=O)(=O)NCCNS(=O)(=O)c2cccc([N+](=O)[O-])c2)c1`, the “activity, negative = inhibition” value was -7.29% (inactive).
`O=S(c1cc(Cl)cc(Cl)c1O)c1cc(Cl)cc(Cl)c1O` was tested, and the Potency was 0.0224 µM (active).
With `CC(C)[N+](C)(C)CC(O)COc1cccc2ccccc12` (stereo not given) the Potency was 7.94 µM (active).
In the case of `NCc1ccccc1Sc1ccccc1CO`, the “activity, negative = inhibition” value is reported as -0.909% (inactive).
For `OC[C@H]1O[C@@H]2O[C@H]3[C@H](O)[C@@H](O)[C@@H](O[C@H]4[C@H](O)[C@@H](O)[C@@H](O[C@H]5[C@H](O)[C@@H](O)[C@@H](O[C@H]6[C@H](O)[C@@H](O)[C@@H](O[C@H]7[C@H](O)[C@@H](O)[C@@H](O[C@H]8[C@H](O)[C@@H](O)[C@@H](O[C@H]1[C@H](O)[C@H]2O)O[C@@H]8CO)O[C@@H]7CO)O[C@@H]6CO)O[C@@H]5CO)O[C@@H]4CO)O[C@@H]3CO`, the “activity, negative = inhibition” value was 23.2% (inactive).
For `COC(=O)C(c1ccccc1Cl)N1CCc2sccc2C1` (stereo not given), the “activity, negative = inhibition” value was 3.02% (inactive).
With `CCCCCCCCCCCCOCCOCCOCCOCCOCCOCCOCCOCCOCCO` the “activity, negative = inhibition” value was -16.3% (inactive).
For `CC(C)=CCOc1ccc(/C=C/C(=O)c2ccc(OCC=C(C)C)cc2OCC(=O)O)cc1`, the “activity, negative = inhibition” value was -0.935% (inactive).
With `CN1CCN(C2=Nc3cc(F)ccc3Cc3ccccc32)CC1` the “activity, negative = inhibition” value was 2% (inactive).
`CC(=O)O[C@]1(C(C)=O)CC[C@H]2[C@@H]3C=C(Cl)C4=CC(=O)CC[C@]4(C)[C@H]3CC[C@@]21C` was tested, and the “activity, negative = inhibition” value was -1.35% (inactive).
Potency is the fitted concentration of half-maximal effect.
